Results: PMC11006913
Positions count from the first letter of the chain named.

Experiments:
Test in all cases: PBM; 200 nM protein, PBS
Conditions in all cases: dsDNA, one strand shown
SIX6 [1] = biological target: T1, SIX6 (Homo sapiens, UniProt O95475 114-200, L167I)
T1 sequence: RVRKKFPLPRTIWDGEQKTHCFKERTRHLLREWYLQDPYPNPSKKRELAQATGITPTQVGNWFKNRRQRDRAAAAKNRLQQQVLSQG

SIX6 [2] = biological target: T2, SIX6 (Homo sapiens, UniProt O95475 114-200, L143V)
T2 sequence: T1 sequence with L30V, I54L

SIX6 [3] = biological target: T3, SIX6 (Homo sapiens, UniProt O95475 114-200, H141N)
T3 sequence: T1 sequence with H28N, I54L

SIX6 [4] = biological target: T4, SIX6 (Homo sapiens, UniProt O95475 114-200, T165P)
T4 sequence: T1 sequence with T52P, I54L

SIX6 [5] = biological target: T5, SIX6 (Homo sapiens, UniProt O95475 114-200, L167M)
T5 sequence: T1 sequence with I54M

SIX6 [6] = biological target: T6, SIX6 (Homo sapiens, UniProt O95475 114-200, L143M)
T6 sequence: T1 sequence with L30M, I54L

SIX6 [7] = biological target: T7, SIX6 (Homo sapiens, UniProt O95475 114-200, L143I)
T7 sequence: T1 sequence with L30I, I54L

SIX6 [8] = biological target: T8, SIX6 (Homo sapiens, UniProt O95475 114-200, T165G)
T8 sequence: T1 sequence with T52G, I54L

SIX6 [9] = biological target: T9, SIX6 (Homo sapiens, UniProt O95475 114-200, T139Q)
T9 sequence: T1 sequence with T26Q, I54L

SIX6 [10] = biological target: T10, SIX6 (Homo sapiens, UniProt O95475 114-200, T165A)
T10 sequence: T1 sequence with T52A, I54L

SIX6 [11] = biological target: T11, SIX6 (Homo sapiens, UniProt O95475 114-200, L167V)
T11 sequence: T1 sequence with I54V

SIX6 [12] = biological target: T12, SIX6 (Homo sapiens, UniProt O95475 114-200)
T12 sequence: T1 sequence with I54L

SIX6 [13] = biological target: T13, SIX6 (Homo sapiens, UniProt O95475 114-200, T165I)
T13 sequence: T1 sequence with T52I, I54L

HOXA2 [14] = biological target: HOXA2 (Homo sapiens, UniProt O43364 129-215, R185T)
HOXA2 [15] = biological target: HOXA2 (Homo sapiens, UniProt O43364 129-215, R185K)
HOXA2 [16] = biological target: HOXA2 (Homo sapiens, UniProt O43364 129-215, Y150S)
HOXA2 [17] = biological target: HOXA2 (Homo sapiens, UniProt O43364 129-215)
HOXB9 [18] = biological target: HOXB9 (Homo sapiens, UniProt P17482 171-250)
HOXB9 [19] = biological target: HOXB9 (Homo sapiens, UniProt P17482 171-250, R186Q)
HOXB9 (Homo sapiens, UniProt P17482 171-250, R186Q), sequence (P17482 171-250 R186Q): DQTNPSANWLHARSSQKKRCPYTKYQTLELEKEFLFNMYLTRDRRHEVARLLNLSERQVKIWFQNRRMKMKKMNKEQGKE

HOXA2 (Homo sapiens, UniProt O43364 129-215), sequence (O43364 129-215): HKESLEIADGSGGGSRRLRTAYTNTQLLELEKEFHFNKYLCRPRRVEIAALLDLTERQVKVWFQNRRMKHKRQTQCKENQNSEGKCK
HOXA2 (Homo sapiens, UniProt O43364 129-215, R185T), sequence (O43364 129-215 R185T): as the sequence (O43364 129-215) above, with R57T counted along it
HOXB9 (Homo sapiens, UniProt P17482 171-250), sequence (P17482 171-250): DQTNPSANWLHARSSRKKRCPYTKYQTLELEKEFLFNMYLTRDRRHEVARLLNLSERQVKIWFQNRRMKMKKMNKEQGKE
HOXA2 (Homo sapiens, UniProt O43364 129-215, Y150S), sequence (O43364 129-215 Y150S): as the sequence (O43364 129-215) above, with Y22S counted along it
HOXA2 (Homo sapiens, UniProt O43364 129-215, R185K), sequence (O43364 129-215 R185K): as the sequence (O43364 129-215) above, with R57K counted along it

Sequence	binding signal (SIX6 [1])	binding signal (SIX6 [2])	binding signal (SIX6 [3])	binding signal (SIX6 [4])	binding signal (SIX6 [5])	binding signal (SIX6 [6])	binding signal (SIX6 [7])	binding signal (SIX6 [8])	binding signal (SIX6 [9])	binding signal (SIX6 [10])	binding signal (SIX6 [11])	binding signal (SIX6 [12])	binding signal (SIX6 [13])	binding signal (HOXA2 [14])	binding signal (HOXA2 [15])	binding signal (HOXA2 [16])	binding signal (HOXA2 [17])	binding signal (HOXB9 [18])	binding signal (HOXB9 [19])
CAGCGCCG	8.83 upbm affinity estimate (log intensity, higher = more binding, comparable within an allelic series)	8.75 upbm affinity estimate (log intensity, higher = more binding, comparable within an allelic series)	8.78 upbm affinity estimate (log intensity, higher = more binding, comparable within an allelic series)	8.87 upbm affinity estimate (log intensity, higher = more binding, comparable within an allelic series)	8.78 upbm affinity estimate (log intensity, higher = more binding, comparable within an allelic series)	8.76 upbm affinity estimate (log intensity, higher = more binding, comparable within an allelic series)	8.8 upbm affinity estimate (log intensity, higher = more binding, comparable within an allelic series)	8.83 upbm affinity estimate (log intensity, higher = more binding, comparable within an allelic series)	8.77 upbm affinity estimate (log intensity, higher = more binding, comparable within an allelic series)	8.74 upbm affinity estimate (log intensity, higher = more binding, comparable within an allelic series)	8.79 upbm affinity estimate (log intensity, higher = more binding, comparable within an allelic series)	8.78 upbm affinity estimate (log intensity, higher = more binding, comparable within an allelic series)	8.74 upbm affinity estimate (log intensity, higher = more binding, comparable within an allelic series)	–	–	–	–	–	–
CCGGGCGC	8.78 upbm affinity estimate (log intensity, higher = more binding, comparable within an allelic series)	8.67 upbm affinity estimate (log intensity, higher = more binding, comparable within an allelic series)	8.71 upbm affinity estimate (log intensity, higher = more binding, comparable within an allelic series)	8.75 upbm affinity estimate (log intensity, higher = more binding, comparable within an allelic series)	8.72 upbm affinity estimate (log intensity, higher = more binding, comparable within an allelic series)	8.66 upbm affinity estimate (log intensity, higher = more binding, comparable within an allelic series)	8.69 upbm affinity estimate (log intensity, higher = more binding, comparable within an allelic series)	8.73 upbm affinity estimate (log intensity, higher = more binding, comparable within an allelic series)	8.6 upbm affinity estimate (log intensity, higher = more binding, comparable within an allelic series)	8.69 upbm affinity estimate (log intensity, higher = more binding, comparable within an allelic series)	8.69 upbm affinity estimate (log intensity, higher = more binding, comparable within an allelic series)	8.66 upbm affinity estimate (log intensity, higher = more binding, comparable within an allelic series)	8.72 upbm affinity estimate (log intensity, higher = more binding, comparable within an allelic series)	–	–	–	–	–	–
CGCGTGGC	9.04 upbm affinity estimate (log intensity, higher = more binding, comparable within an allelic series)	8.85 upbm affinity estimate (log intensity, higher = more binding, comparable within an allelic series)	9.07 upbm affinity estimate (log intensity, higher = more binding, comparable within an allelic series)	8.86 upbm affinity estimate (log intensity, higher = more binding, comparable within an allelic series)	8.92 upbm affinity estimate (log intensity, higher = more binding, comparable within an allelic series)	8.96 upbm affinity estimate (log intensity, higher = more binding, comparable within an allelic series)	8.93 upbm affinity estimate (log intensity, higher = more binding, comparable within an allelic series)	9 upbm affinity estimate (log intensity, higher = more binding, comparable within an allelic series)	9.1 upbm affinity estimate (log intensity, higher = more binding, comparable within an allelic series)	8.98 upbm affinity estimate (log intensity, higher = more binding, comparable within an allelic series)	8.96 upbm affinity estimate (log intensity, higher = more binding, comparable within an allelic series)	8.97 upbm affinity estimate (log intensity, higher = more binding, comparable within an allelic series)	9.02 upbm affinity estimate (log intensity, higher = more binding, comparable within an allelic series)	7.16 upbm affinity estimate (log intensity, higher = more binding, comparable within an allelic series)	10.4 upbm affinity estimate (log intensity, higher = more binding, comparable within an allelic series)	10.3 upbm affinity estimate (log intensity, higher = more binding, comparable within an allelic series)	7.31 upbm affinity estimate (log intensity, higher = more binding, comparable within an allelic series)	–	–
AGATATAC	11 upbm affinity estimate (log intensity, higher = more binding, comparable within an allelic series)	10.4 upbm affinity estimate (log intensity, higher = more binding, comparable within an allelic series)	10.8 upbm affinity estimate (log intensity, higher = more binding, comparable within an allelic series)	9.92 upbm affinity estimate (log intensity, higher = more binding, comparable within an allelic series)	10.9 upbm affinity estimate (log intensity, higher = more binding, comparable within an allelic series)	10.9 upbm affinity estimate (log intensity, higher = more binding, comparable within an allelic series)	10.4 upbm affinity estimate (log intensity, higher = more binding, comparable within an allelic series)	11 upbm affinity estimate (log intensity, higher = more binding, comparable within an allelic series)	10.9 upbm affinity estimate (log intensity, higher = more binding, comparable within an allelic series)	10.8 upbm affinity estimate (log intensity, higher = more binding, comparable within an allelic series)	10.7 upbm affinity estimate (log intensity, higher = more binding, comparable within an allelic series)	10.9 upbm affinity estimate (log intensity, higher = more binding, comparable within an allelic series)	10.8 upbm affinity estimate (log intensity, higher = more binding, comparable within an allelic series)	8.17 upbm affinity estimate (log intensity, higher = more binding, comparable within an allelic series)	–	–	8.19 upbm affinity estimate (log intensity, higher = more binding, comparable within an allelic series)	–	–
AGTGATAT	11.3 upbm affinity estimate (log intensity, higher = more binding, comparable within an allelic series)	10.3 upbm affinity estimate (log intensity, higher = more binding, comparable within an allelic series)	11.3 upbm affinity estimate (log intensity, higher = more binding, comparable within an allelic series)	9.9 upbm affinity estimate (log intensity, higher = more binding, comparable within an allelic series)	10.8 upbm affinity estimate (log intensity, higher = more binding, comparable within an allelic series)	11 upbm affinity estimate (log intensity, higher = more binding, comparable within an allelic series)	10.3 upbm affinity estimate (log intensity, higher = more binding, comparable within an allelic series)	11.2 upbm affinity estimate (log intensity, higher = more binding, comparable within an allelic series)	11.1 upbm affinity estimate (log intensity, higher = more binding, comparable within an allelic series)	11.2 upbm affinity estimate (log intensity, higher = more binding, comparable within an allelic series)	11 upbm affinity estimate (log intensity, higher = more binding, comparable within an allelic series)	11 upbm affinity estimate (log intensity, higher = more binding, comparable within an allelic series)	11.1 upbm affinity estimate (log intensity, higher = more binding, comparable within an allelic series)	–	–	–	–	9.87 upbm affinity estimate (log intensity, higher = more binding, comparable within an allelic series)	9.76 upbm affinity estimate (log intensity, higher = more binding, comparable within an allelic series)
